Inconclusive results are not listed. Unmarked numbers belong to inactive results. The call rests on the fitted dose curve; in most records, active means well fitted cell-killing curve with a large enough effect; inconclusive means small, poorly fitted or top-dose-only effect, or effect the other way; inactive means flat fitted curve, though single readings scatter.
Tested on: OV90
Experiment: Primary qHTS to identify gynecologic anti-cancer compounds using libraries of approved drugs and bioactive compounds (AID 1345084); further: nearly all actives have a fitted effect of over 55% in size
Settings: Gynecologic cancer cell panel viability, ATPlite luminescence, 48 h; series mostly up to 57.5 µM; activity change, negative = cytotoxicity: at the top concentration
In short: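 Five-point cytotoxicity, 48 h drug exposure at 37 C, 5% CO2, on cells seeded 16 h beforehand. ATP content read by ATPlite luminescence.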
On the % scale 0 is the no-effect control and ±100 the full control effect.

| SMILES | activity change, negative = cytotoxicity |
| --- | --- |
| CC1CC(=O)C2=C(C1)C1OC1C1(O)C2C(=O)c2cccc(O)c2C1O (stereo not given) | -7.13% [at 38.5 µM] |
| C=CC(=O)N1CCCC(n2nc(-c3ccc(Oc4ccccc4)cc3)c3c(N)ncnc32)C1 (stereo not given) | 8.8% |
| Cc1cc(C)c2c(c1)C(N(Cc1cc(C(F)(F)F)cc(C(F)(F)F)c1)c1nnn(C)n1)CCCN2CC1CCC(C(=O)O)CC1 (stereo not given) | 0.778% |
| OC1CCC(Nc2nc(-c3ccccc3)nc3[nH]ccc23)CC1 (stereo not given) | 4.98% |
| C=C[C@@]1(C)CCC2C(=CCC3[C@]2(C)CCC[C@@]3(C)C(=O)O)C1 (stereo not given in full) | -1.48% |
| Cc1nc2ccc(CN(C)c3ccc(C(=O)NC(CCC(=O)O)C(=O)O)s3)cc2c(=O)[nH]1 (stereo not given) | -20% |
| COc1ccccc1S(=O)(=O)Nc1ccc2c(c1)CN(C)C(=O)N2 | -19.1% |
| NCC1CCN(c2nccc(-c3ccc4ccccc4c3)n2)CC1 | -9.72% |
| C[C@H](Oc1cc(-n2cnc3ccc(CN4CCN(C)CC4)cc32)sc1C(N)=O)c1ccccc1C(F)(F)F | 3.7% |
| CC#C[C@@H](CC(=O)O)c1ccc(OCc2cccc(-c3ccc(C(F)(F)F)cc3)c2)cc1 | -0.844% |
| C=C1C(=O)OC2CC(C)=C(C(C)CCCOC(C)=O)C(OC(=O)CC(C)CC)C12 (stereo not given) | -2.46% [at 25.3 µM] |
| N#C/C(=C1\Nc2ccccc2S1)c1ccnc(NCCc2cccnc2)n1 | 4.5% |
| C/C=C(\C)C(=O)O[C@H]1C=CC(=O)O[C@H]1/C=C/[C@@H](O)[C@H](C)O | -22.6% |
| FC(F)(F)c1ccccc1-c1cc(C(F)(F)F)c2nc(C3=NOC4(CCCCC4)C3)[nH]c2c1 | 1.41% |
| Cn1cc(-c2cnn3c(N)c(Br)c([C@@H]4CCCNC4)nc23)cn1 | -27.9% |

— PubChem BioAssay (NCATS)
